# From PubChem
# A selection: hits, their analogues and other compounds. The true share with any hit is near 11%.
# MCF10A rerep – inducers of DNA re-replication in MCF 10A breast cells | MCF 10A DNA re-replication, Hoechst nuclear intensity, 48 h | Potency, µM (highest dose often 46.1 µM), without a hit: at the highest dose activity, positive = re-replication, most hits filed as activators | hit rate 2.9% among 350,000; further: potency means the concentration at half of the fitted maximal effect; % of control where 0% means no effect; nearly all actives have a fitted effect of over 50% in size
# IL-1B inflam inh – inflammasome signaling inhibition, IL-1 beta readout | activity change, % at 57.5 µM | AID 743279 | THP-1 LPS/ATP IL-1B secretion, AlphaLISA, 16 h; stronger effect = lower value | hit rate 4.7% among 360,000; in the data active means activity change below about -50%; inconclusive means mostly about -30% to -49%; further: on the % scale 0 is the no-effect control and ±100 the full control effect
#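 THP-1 cells pretreated 1 hr with compounds (up to 57.5 uM final), then stimulated with LPS (250 ng/mL final) plus ATP (1.25 mM final); secreted IL-1B measured by AlphaLISA after 16 hr, decreased signal indicating inhibition.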
# Gal4-VP16 FLuc – inhibits Gal4-VP16 luciferase reporter, ROR gamma counter-screen; Drosophila S2 Gal4-VP16 UAS-luciferase, luminescence, 20 h; Potency, µM (titrated, usually from 53.6 µM), without a hit: at the top dose activity, negative = inhibition, most hits filed as inhibitors; hit rate 3.5% among 310,000; AID 2546;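 further: Gal4-VP16 expression switched on by copper sulfate through the metallothionein promoter; potency means the concentration at half of the fitted maximal effect; on the % scale 0 is the no-effect control and ±100 the full control effect; nearly all actives have a fitted effect of over 50% in size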
# RORgamma inh – ROR gamma (mouse) transcription inhibition; hit rate 5.4% among 310,000; Potency, µM (series often up to 53.6 µM), inactives show at the top dose activity change, negative = inhibition, hits mostly inhibitors; AID 2551; Drosophila S2 Gal4-RORgamma UAS-luciferase reporter, 20 h; P51450; further: potency means the concentration at half of the fitted maximal effect; on the % scale 0 is the no-effect control and ±100 the full control effect; nearly all actives have a fitted effect of over 60% in size
# Target sequence (P51450 whole entry, looked up, the tested form may be a part): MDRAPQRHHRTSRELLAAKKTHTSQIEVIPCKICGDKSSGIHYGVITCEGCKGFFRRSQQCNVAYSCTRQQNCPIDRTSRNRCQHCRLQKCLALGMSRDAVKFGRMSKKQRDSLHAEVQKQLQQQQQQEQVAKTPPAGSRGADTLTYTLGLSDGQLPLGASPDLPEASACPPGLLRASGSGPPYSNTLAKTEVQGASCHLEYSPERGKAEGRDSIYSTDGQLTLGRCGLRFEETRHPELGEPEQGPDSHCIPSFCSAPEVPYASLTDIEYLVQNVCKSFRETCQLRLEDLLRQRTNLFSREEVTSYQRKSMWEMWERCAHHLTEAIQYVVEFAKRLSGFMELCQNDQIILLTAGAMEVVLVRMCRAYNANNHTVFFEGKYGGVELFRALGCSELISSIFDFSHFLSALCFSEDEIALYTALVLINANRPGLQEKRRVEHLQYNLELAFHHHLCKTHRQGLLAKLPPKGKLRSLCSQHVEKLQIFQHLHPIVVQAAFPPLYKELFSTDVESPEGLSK
#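 Schneider cells (Drosophila), stable Gal4 DBD–ROR gamma + UAS-luc; 1 hr cmpd preincubation; Cu2+ induction 700 uM final; 20 hr ambient; luminescence.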
# SW480 rerep – inducers of DNA re-replication in SW480 colon cancer cells; SW480 DNA re-replication, Hoechst DNA content imaging, 48 h; Potency, µM (titrated, usually from 46.1 µM), inactives show at the highest dose re-replication activation, usual class: activators; hit rate 1.8% among 340,000; further: potency means the concentration at half of the fitted maximal effect; % of control where 0% means no effect; nearly all actives have a fitted effect of over 55% in size
#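 DNA re-replication was detected as more nuclei of elevated Hoechst intensity after 48 hr exposure to compound (23 nL pinned per well of 250 cells).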
# * marks the source's active call; other numbers are inactive results; u = inconclusive; x = not tested or not shown; [ ] = another dose, or the depositor's remark. Unless noted, the call rests on the fitted dose curve; in most records, active means well fitted curve in the direction sought with a large enough effect; inconclusive means small, poorly fitted or top-dose-only effect, or another doubt; inactive means no such curve, though single readings can be large; an effect the other way counts as inactive or inconclusive.
SMILES,MCF10A rerep,IL-1B inflam inh,Gal4-VP16 FLuc,RORgamma inh,SW480 rerep
C[C@H]1O[C@H]1P(=O)(O)O,u,11,-3%,-9%,u
CC(=O)N1CC2CC(C1)c1cccc(=O)n1C2 (centres undefined),x,x,6%,-9%,x
COc1cc2c(c3oc4cccc(O)c4c(=O)c13)C1C=CO[C@@H]1O2 (some centres undefined),x,x,10µM*,13µM*,x
CN(C)c1ccc(C(=O)N/N=C/C23CC[C@@H](O)CC2(O)CC[C@@H]2[C@@H]3CCC3(C)C(C4=CC(=O)OC4)CCC23O)cc1 (some centres undefined),u,u,2%,-18%,11%
N#CC(C#N)=Cc1cccnc1,1%,-86*,4%,11%,-2%
CCOc1cc(CNCCc2c[nH]c3ccccc23)cc(Cl)c1OCC,31%,-97*,u,-38%,u
O=c1c(O)c(-c2ccc(O)c(O)c2)oc2c(O)c(O)cc(O)c12,x,x,-16%,-14%,x
Cc1c(C(=O)N2CCC3(CC2)OCCO3)oc2ccc(S(=O)(=O)N3CCOCC3)cc12,0%,0,-5%[0.365 µM],38%,-21%
O=C1CN=C(c2ccccc2)c2c(sc3c2CCCC3)N1,u,29,-6%,-19%,-70%
CCN[C@]1(c2cccs2)CCCCC1=O,0%[20.6 µM],x,-1%[17 µM],6%[2.98 µM],1%[20.6 µM]
COc1ccccc1OCCCn1cc(C=O)c2ccccc21,-2%,u,0.002µM*,u,-3%
Cc1cc(C(=O)Nc2ccccc2)nn1C(C)(C)C,0%,-4,-8%,-16%,1%
CC12CCC3C(CC=C4CC(O)CCC43C)C1C/C(=C\c1ccccc1F)C2=O (centres undefined),6.5µM*,23,-17%,u,8%
CCn1c(O)c(/C=N/NC(=O)c2ccccc2)c(=O)[nH]c1=S,-5%,9,u,7.1µM*,-7%
Cn1c(=O)oc2cc(S(=O)(=O)N3CCCc4ccccc43)ccc21,2.6µM*,52,-2%,1%,u
C=C(CC1(CNP(=O)(c2ccccc2)c2ccccc2)CC1)c1ccccc1,x,x,-7%,21%,x
O=C(Cl)c1ccccc1F,x,x,4%,-11%,x
Cc1nccc2c1[nH]c1ccc(Br)cc12,53%,-19,x,x,-2%
CC(C)C[C@H]1CNC(=S)N1CC1CCN(CC2CCC(C(C)(C)C)CC2)CC1 (some centres undefined),u,-22,x,x,2%
O=S1OCC2C(CO1)C1(Cl)C(Cl)=C(Cl)C2(Cl)C1(Cl)Cl (centres undefined),x,x,0%,-25%,x
COc1ccc(C(=O)N/N=C/C23CC[C@@H](O)CC2(O)CC[C@@H]2[C@@H]3CCC3(C)C(C4=CC(=O)OC4)CCC23O)cc1 (some centres undefined),u,-71*,4%,2%,-5%
CC[N+](C)(CC)CCOC(=O)C(O)(c1ccccc1)c1ccccc1,4%,x,4%,11%,0%
CNCCCN1c2ccccc2CCc2ccccc21,14%,-58*,4%,-2%,u
Cc1nn(C(C)(C)C)c(C)c1/C=N/OC(=O)Nc1ccc(Cl)cc1,u,-94*,u,u,6%
S=C1CN=C(c2ccccc2)c2cc(Cl)ccc2N1,-12%,2,6.3µM*,2µM*,u
SMILES,MCF10A rerep,IL-1B inflam inh,Gal4-VP16 FLuc,RORgamma inh,SW480 rerep
Cc1ccc(C2CC3CCC(C2)N3Cc2ccccc2F)cc1 (centres undefined),u,-85*,4%,-11%,u
c1ccc(N=NNc2ccccc2)cc1,x,x,5%,18%,x
OC(c1ccc(Cl)cc1)(c1cncnc1)c1ccccc1Cl (centres undefined),x,x,-1%,24%,x
COc1ccc(-n2nnnc2C(c2ccccc2)N2CCC3(CC2)C(=O)NCN3c2ccccc2)cc1 (centres undefined),x,-59*,x,x,x
CCOP(=S)(OCC)OCCSCC,x,x,-3%,25%,x
COC12C(COC(N)=O)C3=C(C(=O)C(C)=C(N)C3=O)N1CC1C2N1C (centres undefined),-17%,6,-14%,-35%,u
Cc1nn(-c2ccccc2)c(Cl)c1/C=N\NC(=O)c1cnccn1,u,14,-3%,-5%,-6%
